Common to all, as to assay: DAPPL (digital affinity profiling via proximity ligation, sequencing); 10 mM Tris-HCl pH 7.5, 50 mM NaCl, 1 mM DTT, 4% glycerol, room temperature, 30 min; GST-TFs on glutathione beads, 16-mer random dsDNA library, 0.1% formaldehyde crosslink after washing; high values mean tight binding
Assay [1] addresses T1, FEV (Homo sapiens, UniProt Q99581 1-238).
T1 sequence: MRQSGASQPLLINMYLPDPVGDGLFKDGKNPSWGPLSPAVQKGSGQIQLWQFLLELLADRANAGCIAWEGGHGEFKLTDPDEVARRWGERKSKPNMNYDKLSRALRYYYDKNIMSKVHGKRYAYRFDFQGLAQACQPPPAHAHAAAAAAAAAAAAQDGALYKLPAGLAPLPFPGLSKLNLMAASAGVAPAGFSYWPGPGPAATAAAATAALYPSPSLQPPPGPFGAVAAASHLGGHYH
The settings on record: protein: recombinant; tags: N-terminal GST; dsDNA, one strand shown. Put shortly:
(§1)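 Sequencing on an Illumina NextSeq500 followed washing, crosslinking with 0.1% formaldehyde, proximity ligation (BsaI/T4 ligase, 1 h, 37 °C) and PCR amplification of pools that had been incubated for 30 min at room temperature with 200 nmole of a random double-stranded 16-mer DNA library in Tris/NaCl/DTT/glycerol buffer. Each pool held DNA-barcoded human transcription factors, expressed in yeast as GST fusions and captured on glutathione beads, plus a tag-only sample. Binding signal is a hexamer's read frequency for a factor divided by its frequency in the tag-only sample.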

Assay [2] concerns the target ETV5 (Homo sapiens, UniProt P41161 1-510). The settings on record: protein: recombinant; tags: N-terminal GST; dsDNA, one strand shown. The procedure, abridged: as §1
Assay [3] addresses HSF1 (Homo sapiens, UniProt Q00613 1-529). The following applies: protein: recombinant; tags: N-terminal GST; chain copies: 3; dsDNA, one strand shown. Put shortly: as §1
The target of assay [4] is T2, SPIC (Homo sapiens, UniProt Q8N5J4 1-248).
T2 sequence: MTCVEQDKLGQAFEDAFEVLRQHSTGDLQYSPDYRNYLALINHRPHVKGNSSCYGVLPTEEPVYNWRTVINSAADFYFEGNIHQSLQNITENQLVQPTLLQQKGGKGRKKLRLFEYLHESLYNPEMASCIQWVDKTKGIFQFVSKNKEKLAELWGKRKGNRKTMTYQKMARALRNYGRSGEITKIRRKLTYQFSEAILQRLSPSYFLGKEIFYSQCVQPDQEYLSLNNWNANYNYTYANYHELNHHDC
The settings on record: protein: recombinant; tags: N-terminal GST; dsDNA, one strand shown. Put shortly: as §1

The target of assay [5] is ELF4 (Homo sapiens, UniProt Q99607 1-663). The settings on record: protein: recombinant; tags: N-terminal GST; dsDNA, one strand shown. The procedure, abridged:
as §1

Assay [6] has as its target T3, ELK4 (Homo sapiens, UniProt P28324-2 1-405).
T3 sequence: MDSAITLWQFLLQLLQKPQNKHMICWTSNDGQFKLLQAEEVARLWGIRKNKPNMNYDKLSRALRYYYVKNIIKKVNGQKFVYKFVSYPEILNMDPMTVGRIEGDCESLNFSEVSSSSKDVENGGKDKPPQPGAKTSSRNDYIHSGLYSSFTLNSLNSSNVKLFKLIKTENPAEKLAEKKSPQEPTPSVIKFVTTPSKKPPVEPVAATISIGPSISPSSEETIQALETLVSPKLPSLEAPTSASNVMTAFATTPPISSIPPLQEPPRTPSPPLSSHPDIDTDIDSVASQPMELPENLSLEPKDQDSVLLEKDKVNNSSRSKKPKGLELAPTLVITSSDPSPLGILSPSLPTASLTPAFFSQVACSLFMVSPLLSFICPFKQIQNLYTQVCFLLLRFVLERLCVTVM
The following applies: protein: recombinant; tags: N-terminal GST; dsDNA, one strand shown. Put shortly:
as §1

The target of assay [7] is T4, ETV2 (Homo sapiens, UniProt O00321 1-342).
T4 sequence: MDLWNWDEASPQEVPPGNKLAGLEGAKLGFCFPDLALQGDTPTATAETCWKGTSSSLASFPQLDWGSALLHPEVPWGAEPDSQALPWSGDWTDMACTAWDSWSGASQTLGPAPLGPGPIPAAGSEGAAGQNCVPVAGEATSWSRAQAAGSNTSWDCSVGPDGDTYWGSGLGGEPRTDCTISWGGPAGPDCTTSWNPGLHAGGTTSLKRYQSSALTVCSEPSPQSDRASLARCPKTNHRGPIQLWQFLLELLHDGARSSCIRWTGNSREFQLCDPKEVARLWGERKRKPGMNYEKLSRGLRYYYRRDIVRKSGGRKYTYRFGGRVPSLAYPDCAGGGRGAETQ
The settings on record: protein: recombinant; tags: N-terminal GST; dsDNA, one strand shown. The procedure, abridged: as §1

For assay [8], the target named is T5, ELF3 (Homo sapiens, UniProt P78545 1-371).
T5 sequence: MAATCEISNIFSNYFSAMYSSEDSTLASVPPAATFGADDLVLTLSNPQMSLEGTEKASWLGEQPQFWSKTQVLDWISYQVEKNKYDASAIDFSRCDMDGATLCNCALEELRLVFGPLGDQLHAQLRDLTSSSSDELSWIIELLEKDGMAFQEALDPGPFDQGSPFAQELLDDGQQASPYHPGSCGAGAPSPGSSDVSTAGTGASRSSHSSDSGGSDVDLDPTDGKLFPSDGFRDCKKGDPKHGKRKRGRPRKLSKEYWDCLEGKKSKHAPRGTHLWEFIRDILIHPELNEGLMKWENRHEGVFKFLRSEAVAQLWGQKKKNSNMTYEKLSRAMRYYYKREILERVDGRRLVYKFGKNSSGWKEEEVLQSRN
The settings on record: protein: recombinant; tags: N-terminal GST; dsDNA, one strand shown. The procedure, abridged: as §1

Assay [9] addresses CRX (Homo sapiens, UniProt O43186 1-299). The settings on record: protein: recombinant; tags: N-terminal GST; dsDNA, one strand shown. The procedure, abridged:
as §1

In assay [10] the target is ETV1 (Homo sapiens, UniProt P50549 1-477). The settings on record: protein: recombinant; tags: N-terminal GST; dsDNA, one strand shown. Put shortly:
as §1

Assay [11] addresses T6, ERF (Homo sapiens, UniProt P50548 1-548).
T6 sequence: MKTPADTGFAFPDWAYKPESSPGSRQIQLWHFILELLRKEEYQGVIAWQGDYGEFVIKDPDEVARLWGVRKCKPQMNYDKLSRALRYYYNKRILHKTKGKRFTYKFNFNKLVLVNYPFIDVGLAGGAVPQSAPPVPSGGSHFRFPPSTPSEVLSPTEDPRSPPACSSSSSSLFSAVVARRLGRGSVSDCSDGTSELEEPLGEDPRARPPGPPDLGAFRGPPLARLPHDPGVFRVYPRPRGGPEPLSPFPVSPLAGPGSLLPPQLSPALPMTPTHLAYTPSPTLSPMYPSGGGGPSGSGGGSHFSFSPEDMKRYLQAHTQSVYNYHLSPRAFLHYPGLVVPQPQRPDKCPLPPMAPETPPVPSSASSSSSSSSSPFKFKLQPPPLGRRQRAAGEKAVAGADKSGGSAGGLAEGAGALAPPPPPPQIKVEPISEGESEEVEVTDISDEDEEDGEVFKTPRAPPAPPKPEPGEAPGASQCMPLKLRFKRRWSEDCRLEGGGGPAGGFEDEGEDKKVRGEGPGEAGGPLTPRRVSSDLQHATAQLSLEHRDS
The settings on record: protein: recombinant; tags: N-terminal GST; dsDNA, one strand shown. The procedure, abridged:
as §1

In assay [12] the target is T7, ETV3L (Homo sapiens, UniProt Q6ZN32 1-361).
T7 sequence: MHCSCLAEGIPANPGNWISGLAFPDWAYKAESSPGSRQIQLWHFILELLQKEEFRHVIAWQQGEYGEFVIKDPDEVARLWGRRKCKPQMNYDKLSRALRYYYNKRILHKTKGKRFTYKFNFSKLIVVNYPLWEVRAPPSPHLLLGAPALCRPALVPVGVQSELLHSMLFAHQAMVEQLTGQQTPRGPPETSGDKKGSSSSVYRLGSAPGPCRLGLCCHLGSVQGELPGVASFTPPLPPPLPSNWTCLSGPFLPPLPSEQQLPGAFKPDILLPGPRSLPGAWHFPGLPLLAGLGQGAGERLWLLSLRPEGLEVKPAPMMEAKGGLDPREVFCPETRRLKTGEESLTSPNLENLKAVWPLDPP
The following applies: protein: recombinant; tags: N-terminal GST; dsDNA, one strand shown. The procedure, abridged: as §1

Assay [13] concerns the target T8, ETS2 (Homo sapiens, UniProt P15036 1-469).
T8 sequence: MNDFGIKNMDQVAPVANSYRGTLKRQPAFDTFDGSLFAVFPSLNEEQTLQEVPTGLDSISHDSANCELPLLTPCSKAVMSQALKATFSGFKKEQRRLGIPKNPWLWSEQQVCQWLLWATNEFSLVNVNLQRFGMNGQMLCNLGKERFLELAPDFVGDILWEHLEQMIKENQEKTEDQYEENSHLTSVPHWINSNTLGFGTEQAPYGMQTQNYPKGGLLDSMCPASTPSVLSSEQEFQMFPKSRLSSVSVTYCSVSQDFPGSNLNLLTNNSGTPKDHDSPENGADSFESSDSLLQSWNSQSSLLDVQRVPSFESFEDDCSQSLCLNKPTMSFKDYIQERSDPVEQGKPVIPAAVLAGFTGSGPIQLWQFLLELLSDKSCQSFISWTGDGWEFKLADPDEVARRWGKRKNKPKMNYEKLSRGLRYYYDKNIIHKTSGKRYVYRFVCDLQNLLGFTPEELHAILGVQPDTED
The following applies: protein: recombinant; tags: N-terminal GST; dsDNA, one strand shown. Put shortly: as §1

Assay [14] deals with T9, SPDEF (Homo sapiens, UniProt O95238 1-335).
T9 sequence: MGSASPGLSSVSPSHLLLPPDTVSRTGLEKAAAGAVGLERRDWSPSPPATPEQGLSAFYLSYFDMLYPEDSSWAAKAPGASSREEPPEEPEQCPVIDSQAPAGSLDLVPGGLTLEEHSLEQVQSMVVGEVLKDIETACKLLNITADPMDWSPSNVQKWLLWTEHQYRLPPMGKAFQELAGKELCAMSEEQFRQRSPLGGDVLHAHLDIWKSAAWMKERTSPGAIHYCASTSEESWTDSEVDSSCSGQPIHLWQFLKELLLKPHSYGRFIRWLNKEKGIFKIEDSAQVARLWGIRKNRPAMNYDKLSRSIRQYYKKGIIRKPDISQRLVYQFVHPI
The following applies: protein: recombinant; tags: N-terminal GST; dsDNA, one strand shown. Put shortly:
as §1

For assay [15], the target named is T10, ETV7 (Homo sapiens, UniProt Q9Y603 1-341).
T10 sequence: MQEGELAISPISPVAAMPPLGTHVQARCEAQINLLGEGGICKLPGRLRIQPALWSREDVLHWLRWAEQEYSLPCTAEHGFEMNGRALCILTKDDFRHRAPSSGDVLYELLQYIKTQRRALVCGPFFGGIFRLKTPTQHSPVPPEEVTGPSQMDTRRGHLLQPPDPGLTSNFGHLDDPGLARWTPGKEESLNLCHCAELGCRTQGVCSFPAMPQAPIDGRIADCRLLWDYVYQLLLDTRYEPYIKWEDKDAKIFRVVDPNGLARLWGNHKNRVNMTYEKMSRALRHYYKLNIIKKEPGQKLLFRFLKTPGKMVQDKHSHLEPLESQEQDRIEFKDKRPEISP
The following applies: protein: recombinant; tags: N-terminal GST; dsDNA, one strand shown. The procedure, abridged:
as §1

The target in assay [16] is T11, ELF5 (Homo sapiens, UniProt Q9UKW6-2 1-255).
T11 sequence: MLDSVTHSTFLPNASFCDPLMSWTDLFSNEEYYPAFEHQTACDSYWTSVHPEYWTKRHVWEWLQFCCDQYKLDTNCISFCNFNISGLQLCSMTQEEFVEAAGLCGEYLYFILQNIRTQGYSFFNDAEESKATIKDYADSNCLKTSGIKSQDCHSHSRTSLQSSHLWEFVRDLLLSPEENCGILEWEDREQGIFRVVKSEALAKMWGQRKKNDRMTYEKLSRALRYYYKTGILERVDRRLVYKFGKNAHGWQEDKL
The settings on record: protein: recombinant; tags: N-terminal GST; dsDNA, one strand shown. The procedure, abridged:
as §1

For assay [17], the target named is T12, ETV3 (Homo sapiens, UniProt P41162-2 1-143).
T12 sequence: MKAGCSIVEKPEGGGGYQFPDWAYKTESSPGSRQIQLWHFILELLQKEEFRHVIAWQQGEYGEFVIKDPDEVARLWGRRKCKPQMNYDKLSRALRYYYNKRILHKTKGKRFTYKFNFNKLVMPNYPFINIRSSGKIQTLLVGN
The settings on record: protein: recombinant; tags: N-terminal GST; dsDNA, one strand shown. The procedure, abridged:
as §1

Assay [18] concerns the target ETV6 (Homo sapiens, UniProt P41212 1-452). The following applies: protein: recombinant; tags: N-terminal GST; dsDNA, one strand shown. Put shortly: as §1

The results in this text go back to paper PMC7862700, “An all-to-all approach to the identification of sequence-specific readers for epigenetic DNA modifications on cytosine”.

Chain of ETV6 (P41212 whole entry): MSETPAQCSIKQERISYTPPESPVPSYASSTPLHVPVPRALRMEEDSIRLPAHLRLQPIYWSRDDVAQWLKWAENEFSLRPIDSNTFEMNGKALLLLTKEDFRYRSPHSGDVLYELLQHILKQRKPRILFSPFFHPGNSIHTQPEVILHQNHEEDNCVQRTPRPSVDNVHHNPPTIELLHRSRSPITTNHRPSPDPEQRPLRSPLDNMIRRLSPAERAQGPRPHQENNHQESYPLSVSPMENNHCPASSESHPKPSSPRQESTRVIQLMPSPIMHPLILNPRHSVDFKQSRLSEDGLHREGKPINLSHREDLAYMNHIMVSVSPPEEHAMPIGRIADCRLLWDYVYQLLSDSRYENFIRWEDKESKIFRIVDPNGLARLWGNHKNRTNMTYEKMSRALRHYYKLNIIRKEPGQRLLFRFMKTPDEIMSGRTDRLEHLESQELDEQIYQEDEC
Chain of HSF1 (Q00613 whole entry): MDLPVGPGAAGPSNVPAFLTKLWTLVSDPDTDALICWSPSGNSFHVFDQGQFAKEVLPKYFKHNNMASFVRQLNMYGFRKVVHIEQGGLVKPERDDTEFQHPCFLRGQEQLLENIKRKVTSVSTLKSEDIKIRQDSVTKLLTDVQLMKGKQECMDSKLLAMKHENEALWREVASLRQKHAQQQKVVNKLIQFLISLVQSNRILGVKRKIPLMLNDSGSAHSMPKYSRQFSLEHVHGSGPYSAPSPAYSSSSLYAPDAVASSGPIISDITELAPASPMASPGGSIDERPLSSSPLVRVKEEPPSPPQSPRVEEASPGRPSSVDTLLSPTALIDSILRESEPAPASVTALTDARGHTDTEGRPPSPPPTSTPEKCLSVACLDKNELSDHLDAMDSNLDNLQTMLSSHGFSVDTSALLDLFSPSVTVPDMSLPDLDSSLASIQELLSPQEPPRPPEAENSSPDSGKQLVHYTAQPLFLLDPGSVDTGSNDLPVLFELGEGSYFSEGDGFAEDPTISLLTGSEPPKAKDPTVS
Chain of ETV5 (P41161 whole entry): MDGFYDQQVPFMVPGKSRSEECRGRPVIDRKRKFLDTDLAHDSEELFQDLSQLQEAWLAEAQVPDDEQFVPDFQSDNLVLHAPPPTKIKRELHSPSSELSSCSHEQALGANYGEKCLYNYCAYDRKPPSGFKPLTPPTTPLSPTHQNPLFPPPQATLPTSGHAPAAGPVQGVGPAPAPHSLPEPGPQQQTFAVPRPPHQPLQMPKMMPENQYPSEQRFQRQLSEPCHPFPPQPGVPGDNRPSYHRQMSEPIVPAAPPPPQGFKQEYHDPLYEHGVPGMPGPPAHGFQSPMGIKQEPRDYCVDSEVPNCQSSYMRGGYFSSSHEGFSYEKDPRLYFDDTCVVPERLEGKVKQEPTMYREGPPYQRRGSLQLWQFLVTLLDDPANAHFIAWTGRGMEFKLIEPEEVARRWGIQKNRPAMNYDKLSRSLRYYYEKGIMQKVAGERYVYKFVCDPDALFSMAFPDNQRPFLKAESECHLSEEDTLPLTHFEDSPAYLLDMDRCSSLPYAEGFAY
Chain of ETV1 (P50549 whole entry): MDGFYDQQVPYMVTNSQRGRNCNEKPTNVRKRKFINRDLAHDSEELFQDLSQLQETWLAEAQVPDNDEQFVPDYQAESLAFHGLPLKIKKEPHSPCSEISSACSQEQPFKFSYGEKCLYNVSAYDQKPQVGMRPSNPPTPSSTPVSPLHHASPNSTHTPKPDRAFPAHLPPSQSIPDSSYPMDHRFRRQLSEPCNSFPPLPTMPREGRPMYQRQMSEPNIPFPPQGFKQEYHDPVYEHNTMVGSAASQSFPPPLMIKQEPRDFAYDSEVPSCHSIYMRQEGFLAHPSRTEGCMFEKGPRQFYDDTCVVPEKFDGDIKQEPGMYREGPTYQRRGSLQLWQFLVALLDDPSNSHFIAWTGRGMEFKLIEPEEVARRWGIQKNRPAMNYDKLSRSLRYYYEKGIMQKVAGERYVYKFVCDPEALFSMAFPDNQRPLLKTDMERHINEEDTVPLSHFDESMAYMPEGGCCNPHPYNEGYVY
Chain of ELF4 (Q99607 whole entry): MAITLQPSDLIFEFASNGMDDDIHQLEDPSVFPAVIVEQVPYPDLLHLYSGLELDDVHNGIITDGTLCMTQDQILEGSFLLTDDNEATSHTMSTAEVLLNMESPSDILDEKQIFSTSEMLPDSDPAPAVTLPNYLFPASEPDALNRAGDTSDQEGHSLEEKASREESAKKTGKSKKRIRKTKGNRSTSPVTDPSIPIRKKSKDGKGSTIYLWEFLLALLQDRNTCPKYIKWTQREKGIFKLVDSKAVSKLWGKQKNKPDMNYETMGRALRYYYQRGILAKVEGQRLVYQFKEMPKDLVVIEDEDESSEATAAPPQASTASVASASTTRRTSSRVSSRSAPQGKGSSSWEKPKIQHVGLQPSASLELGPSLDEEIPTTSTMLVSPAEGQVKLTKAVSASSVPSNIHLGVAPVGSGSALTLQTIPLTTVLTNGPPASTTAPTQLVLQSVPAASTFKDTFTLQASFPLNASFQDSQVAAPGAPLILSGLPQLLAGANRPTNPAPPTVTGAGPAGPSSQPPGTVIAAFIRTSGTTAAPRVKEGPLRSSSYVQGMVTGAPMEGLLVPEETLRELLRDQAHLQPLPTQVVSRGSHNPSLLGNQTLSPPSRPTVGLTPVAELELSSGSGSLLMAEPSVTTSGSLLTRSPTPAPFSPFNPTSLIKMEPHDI
Chain of CRX (O43186 whole entry): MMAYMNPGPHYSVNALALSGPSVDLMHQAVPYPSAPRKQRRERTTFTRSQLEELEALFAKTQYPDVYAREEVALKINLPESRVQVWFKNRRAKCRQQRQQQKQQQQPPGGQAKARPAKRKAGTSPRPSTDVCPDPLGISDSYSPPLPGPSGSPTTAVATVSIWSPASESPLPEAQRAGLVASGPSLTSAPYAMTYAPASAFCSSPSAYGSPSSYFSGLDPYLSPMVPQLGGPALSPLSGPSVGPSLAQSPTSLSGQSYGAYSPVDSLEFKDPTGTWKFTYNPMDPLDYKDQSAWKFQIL

Turning to TTCTAT, the binding signal in assay [1] is 1.4 fold enrichment (6-mer frequency, TF over GST control); in assay [2], 1.43 fold enrichment (6-mer frequency, TF over GST control); in assay [3] it was 2.05 fold enrichment (6-mer frequency, TF over GST control); in [4] it was 1.44 fold enrichment (6-mer frequency, TF over GST control); in assay [5] it was 1.4 fold enrichment (6-mer frequency, TF over GST control); in assay [6] it was 1.52 fold enrichment (6-mer frequency, TF over GST control). In addition, the binding signal was 1.32 fold enrichment (6-mer frequency, TF over GST control) in assay [7]; 1.28 fold enrichment (6-mer frequency, TF over GST control) in assay [8]; 1.67 fold enrichment (6-mer frequency, TF over GST control) in assay [9]; 1.3 fold enrichment (6-mer frequency, TF over GST control) in assay [10]; 1.46 fold enrichment (6-mer frequency, TF over GST control) in assay [11]; 1.35 fold enrichment (6-mer frequency, TF over GST control) in [12]. Moreover, the binding signal in [13] is 1.38 fold enrichment (6-mer frequency, TF over GST control); in [14], 1.35 fold enrichment (6-mer frequency, TF over GST control); in assay [15], 1.33 fold enrichment (6-mer frequency, TF over GST control); in assay [16] it was 1.3 fold enrichment (6-mer frequency, TF over GST control); in assay [17] it was 1.33 fold enrichment (6-mer frequency, TF over GST control); in [18] it was 1.28 fold enrichment (6-mer frequency, TF over GST control).
